Screening results: PubChem, Broad Institute
IDE exosite FP: exo-site inhibitors of human IDE, primary screen, biochemical, fluorescence anisotropy, probe displacement; Insulin-degrading enzyme (Homo sapiens), P14735; purified IDE, FL-6b probe fluorescence polarization; stronger effect = lower value; z-score at 20 µM; 17,000 compounds, 6.3% hits; AID 1259349, 2017;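 active = z-score of -3 or lower, meaning strong loss of probe binding signal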;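 also: His-tagged human IDE residues 42-1019 made in E. coli with 30 nM FL-6b probe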
Target sequence (P14735 42-1019 limits assumed): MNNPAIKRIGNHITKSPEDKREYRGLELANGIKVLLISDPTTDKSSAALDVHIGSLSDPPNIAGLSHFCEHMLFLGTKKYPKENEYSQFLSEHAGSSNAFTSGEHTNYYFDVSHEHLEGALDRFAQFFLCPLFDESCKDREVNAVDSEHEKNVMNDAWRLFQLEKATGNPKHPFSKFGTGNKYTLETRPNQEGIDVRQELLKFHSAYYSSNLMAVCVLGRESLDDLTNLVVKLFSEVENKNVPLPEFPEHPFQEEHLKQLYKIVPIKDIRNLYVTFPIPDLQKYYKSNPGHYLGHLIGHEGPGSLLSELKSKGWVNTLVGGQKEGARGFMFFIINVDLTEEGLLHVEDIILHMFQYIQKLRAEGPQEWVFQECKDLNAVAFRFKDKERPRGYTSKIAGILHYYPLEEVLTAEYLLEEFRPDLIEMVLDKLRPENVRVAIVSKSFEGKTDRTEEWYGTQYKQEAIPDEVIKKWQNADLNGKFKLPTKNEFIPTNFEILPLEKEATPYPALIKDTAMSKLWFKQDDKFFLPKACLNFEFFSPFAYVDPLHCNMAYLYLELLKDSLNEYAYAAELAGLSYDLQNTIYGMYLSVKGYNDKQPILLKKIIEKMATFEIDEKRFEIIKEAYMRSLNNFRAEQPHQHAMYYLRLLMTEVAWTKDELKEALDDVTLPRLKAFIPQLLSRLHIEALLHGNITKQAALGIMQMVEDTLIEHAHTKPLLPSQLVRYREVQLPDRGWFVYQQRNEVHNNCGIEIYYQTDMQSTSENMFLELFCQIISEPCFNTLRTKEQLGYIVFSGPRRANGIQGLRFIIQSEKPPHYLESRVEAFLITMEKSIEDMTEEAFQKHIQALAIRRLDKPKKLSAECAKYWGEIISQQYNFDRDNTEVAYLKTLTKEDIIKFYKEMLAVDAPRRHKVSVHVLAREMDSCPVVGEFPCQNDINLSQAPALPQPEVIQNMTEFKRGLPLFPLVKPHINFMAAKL
* = called active by the depositor; ! = repeats disagree. The sample as a whole holds a higher share of hits than the screen did.

What do the screens show for `O=C1CNC[C@@H]2[C@H](c3ccc(C4=CCCC4)cc3)[C@@H](CO)N12`?
IDE exosite FP: 0.17

How did COc1ccc2c3c([nH]c2c1)[C@@H](CO)N(Cc1ccccn1)CC31CCN(C(C)=O)CC1 do in these assays?
IDE exosite FP: -3.6*

How did CC(=O)N1CC(=O)N2[C@H](CO)[C@H](c3ccc(C#CC(C)C)cc3)[C@@H]2C1 do in these assays?
IDE exosite FP: 0.77

Results for CCCC#Cc1ccc([C@@H]2[C@@H](CO)N3CCCCN(S(=O)(=O)CC)C[C@H]23)cc1 ?
IDE exosite FP: 3

What do the screens show for `O=C1CN(Cc2ccccc2)C[C@@H]2[C@H](c3ccc(-c4cccnc4)cc3)[C@@H](CO)N12`?
IDE exosite FP: 4.4

Results for CCS(=O)(=O)N1CC(=O)N2[C@H](CO)[C@@H](c3ccc(-c4cccc(F)c4)cc3)[C@@H]2C1 ?
IDE exosite FP: -3.2*

What do the screens show for `CC(=O)NC[C@H]1[C@H](c2ccc(-c3ccccc3F)cc2)[C@H](CO)N1C(C)=O`?
IDE exosite FP: 3.9

How did C[C@H](O)C#Cc1ccc([C@H]2[C@@H](CO)N3CCCCN(C(=O)Nc4ccccc4)C[C@H]23)cc1 do in these assays?
IDE exosite FP: 1.2

Results for COCC(=O)N1C[C@@H](C)[C@H](OC)CN(C)C(=O)c2ccc(NC(=O)Nc3cccc(F)c3)cc2OC[C@@H]1C ?
IDE exosite FP: -0.36

How did Cc1ccccc1-c1ccc(C2[C@@H]3CN(S(=O)(=O)c4ccccc4C)C[C@H]2N3)cc1 (stereo partly drawn) do in these assays?
IDE exosite FP: -11*!

Results for O=C(C1CCOCC1)N1CC(=O)N2[C@H](CO)[C@@H](c3ccc(/C=C/c4ccccc4)cc3)[C@H]2C1 ?
IDE exosite FP: -2.1

How did COc1ccc2c3c([nH]c2c1)[C@@H](CO)N(C(=O)Nc1ccc(F)cc1)CC31CN(Cc2cc(-c3ccccc3)on2)C1 do in these assays?
IDE exosite FP: 0.38

What do the screens show for `Cc1cccc(S(=O)(=O)N2CCCCN3[C@H](CO)[C@@H](c4ccc(-c5cccnc5)cc4)[C@@H]3C2)c1`?
IDE exosite FP: -3.7*

How did COCC(=O)N1CCCCN2[C@H](CO)[C@H](c3ccc(C#Cc4ccccc4)cc3)[C@H]2C1 do in these assays?
IDE exosite FP: -6.3*

Results for OC[C@H]1[C@H](c2ccc(Br)cc2)[C@@H]2CN(Cc3cncnc3)CCCCN12 ?
IDE exosite FP: 2.8

What do the screens show for `C[C@@H]1CC(=O)N[C@@H](c2ccccc2)C/C=C\C[C@H](c2ccccc2)NC1=O`?
IDE exosite FP: 1.2

How did CN(C)CC(=O)N1[C@H](C#N)[C@@H](c2ccccc2-c2ccccc2F)[C@@H]1CO do in these assays?
IDE exosite FP: -0.56

How did CCN1CC(=O)N2[C@@H](CO)[C@H](c3ccc(-c4cccnc4)cc3)[C@@H]2C1 do in these assays?
IDE exosite FP: 3.2

How did C/C=C/c1ccc([C@H]2[C@@H](CO)N(C(=O)C3CC3)[C@H]2CN(C)S(C)(=O)=O)cc1 do in these assays?
IDE exosite FP: 5.7

Results for O=C(c1ccccc1)N1CC(=O)N2[C@H](C1)[C@@H](c1ccc(C#CCC3CCCC3)cc1)[C@@H]2CO ?
IDE exosite FP: 1.5

What do the screens show for `COc1ccc(-c2ccc([C@@H]3[C@H](C#N)N[C@H]3CO)cc2)cc1`?
IDE exosite FP: 4.1

What do the screens show for `CCC(=O)N1CCCCN2[C@@H](CO)[C@@H](c3ccc(-c4cccnc4)cc3)[C@@H]2C1`?
IDE exosite FP: 0.016

What do the screens show for `Cc1cccc(-c2ccc([C@@H]3[C@H](CO)N4C(=O)CN(C(=O)c5cnccn5)C[C@@H]34)cc2)c1`?
IDE exosite FP: -11*

What do the screens show for `O=C(Nc1cc(F)ccc1F)N1CC(=O)N2[C@H](CO)[C@@H](c3ccc(-c4cccnc4)cc3)[C@H]2C1`?
IDE exosite FP: 1.9

What do the screens show for `COc1ccccc1-c1ccc(C2[C@H]3CNC[C@@H]2N3S(=O)(=O)c2ccccc2C)cc1` (stereo partly drawn)?
IDE exosite FP: 4.7

How did Cc1cccc(-c2ccc([C@@H]3[C@@H](CO)N4CCCCN(C(=O)c5ccc6c(c5)OCO6)C[C@H]34)cc2)c1 do in these assays?
IDE exosite FP: 0.5

How did CN(C)CC#Cc1ccc([C@H]2[C@@H](CO)N3CCCCN(CC4CCOCC4)C[C@H]23)cc1 do in these assays?
IDE exosite FP: 1.6

Results for O=C(NC1CCCC1)N1CCCCN2[C@H](CO)[C@@H](c3ccc(-c4cncnc4)cc3)[C@@H]2C1 ?
IDE exosite FP: -0.14

What do the screens show for `O=C(C1CCOCC1)N1CC(=O)N2[C@H](CO)[C@@H](c3ccc(Br)cc3)[C@@H]2C1`?
IDE exosite FP: -2.6

How did C[C@@H]1CN([C@H](C)CO)C(=O)c2ccccc2-c2ccccc2CO[C@H]1CN(C)C(=O)Nc1cccc(Cl)c1Cl do in these assays?
IDE exosite FP: -0.57

How did Cc1cccc(-c2ccc(C3[C@@H]4CN(C(=O)Cc5ccncc5)C[C@H]3N4)cc2)c1 (stereo partly drawn) do in these assays?
IDE exosite FP: 0.11
